Compound activity from PubChem BioAssay.
This is a sample that favours compounds with a hit; in the whole collection about 2.9% have one here.
KDM5B inhibitor: blocks human KDM5B histone demethylase activity. KDM5B demethylase, FDH-coupled NADH fluorescence (FDH is formaldehyde dehydrogenase). actives 2.6% (n = 220,000). Potency, µM (titrated, usually from 57.7 µM), usual class: inhibitors. Q9UGL1; note: potency is the fitted concentration of half-maximal effect; 0% is about no effect; nearly all actives have a fitted effect of over 70% in size
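qHTS format, multiple compound concentrations. Buffer 50 mM HEPES pH 7.5/0.01% Tween-20; 200 nM KDM5BΔAP final; 10 min compound preincubation; substrate-mix levels 12.5 µM peptide, 25 µM α-KG, 0.25 mM NAD⁺; 30 min RT; ΔRFU.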
SNCA expr inh: reduces expression of the alpha-synuclein gene; AID 1671194; actives 0.17% (n = 140,000); HEK-293 SNCA-luciferase knock-in, luminescence, 24 h; Potency, µM (doses to about 57.2 µM), inactives show at the top dose activity change, negative = inhibition, most hits filed as inhibitors;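 note: potency is the fitted concentration of half-maximal effect; plate controls were DMSO cells for no effect and cell-free wells for full effect; nearly all actives have a fitted effect of over 45% in size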
IP6K1 inhibitor: blocks human inositol hexakisphosphate kinase 1; Q92551; IP6K1 kinase, ADP-Glo luminescence, 2 h; active compounds read low; activity change, % (series mostly up to about 58 µM); actives 0.81% (n = 140,000); AID 1645851; in the data active = activity change below about -25%; note: % is set by controls: 0 for no effect and ±100 for the full control effect
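ADP-Glo luminescence measures ADP made by human IP6K1 during a 2 h RT reaction with ATP/IP6 (mix at 1.3 mM/130 uM); top library doses 57.5 and 19.1 uM final.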
SNCA viab count: counter-screen for SNCA expression inhibitors: cell viability; HEK-293-SNCA-luc viability, GF-AFC fluorescence, 24 h; Potency, µM (top dose mostly 57.1 µM), inactives show at the highest dose activity change, negative = cytotoxicity, most hits filed as cytotoxic; actives 0.12% (n = 150,000);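 note: potency is the fitted concentration of half-maximal effect; 0% = DMSO-treated cells and -100% = medium-only wells without cells; nearly all actives have a fitted effect of over 30% in size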
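HEK-293-SNCA-luc cells (1500/well) plated 24 h, then exposed 24 h to a dilution series; GF-AFC added 30 min at 37C, fluorescence 405/540 nm; normalised to medium-only and DMSO wells, Hill fit.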
* marks the source's active call; other numbers are inactive results; i = inactive; ? = inconclusive; . = no result shown; [ ] = remark or other dose. Unless noted, calls come from the whole dose curve; as a rule, active = well fitted curve in the direction sought with a large enough effect; inconclusive = small, poorly fitted or top-dose-only effect, or another doubt; inactive = no such curve, though single readings can be large; an effect the other way counts as inactive or inconclusive.

SMILES	KDM5B inhibitor	SNCA expr inh	IP6K1 inhibitor	SNCA viab count
O=C(NCc1cccs1)c1ccc2ccccc2c1	i	.	.	.
Cn1nc(C(=O)N2CCCN(Cc3ccccc3)CC2)c2ccccc2c1=O	i	.	.	.
Cc1noc(C)c1-c1cc2c(cc(-c3ccccc3)n2C)c(-c2cnn(C)c2)n1	35µM*	11%[87.6 µM]	-4	-20%[87.6 µM]
c1cncc(-c2ccnc(N3CCCOC(Cn4cccn4)C3)n2)c1 (stereo not drawn)	25µM*	-16%	-17	-3%
CN(C)C(=O)c1cccnc1OC1CCN(C(=O)c2ccc(OC(F)(F)F)cc2)C1 (stereo not drawn)	i	29%	1	5%
Cc1ccc2c(C(=O)NC3CCN(C)CC3)cc(NC(=O)C3CCC3)cc2n1	22µM*	-6%	4	-1%
O=C(CCNC(=O)C1CCCC1)NCCc1ccsc1	i	.	.	.
O=c1ncn(Cc2ccccc2)c2ccc(-c3ccc(F)cc3F)nc12	28µM*	58%[87.6 µM]	16	8%[87.6 µM]
O=C(NCc1ccccc1)c1ccc2nnc(Cc3ccco3)n2c1	.	-1%	-14	6%
O=C1Nc2ccc(-c3ccccc3F)cc2C(=O)N2CCN(C(=O)C3CCNCC3)C[C@H]12	?	?	-2	11%[87.6 µM]
O=C(O)Cn1ccc2cc(OCC3CCN(C(=O)OC4CCCC4)CC3)cnc21	35µM*	-22%[87.6 µM]	-2	-11%[87.6 µM]
O=S(=O)(Nc1cccn2nc(C3CC3)nc12)c1cccnc1	3.5µM*	10%	10	4%
O=C(NCc1nnc2ccc(-c3ccc(Cl)cc3)nn12)c1ccc(F)c(F)c1	32µM*	-19%	13	-17%
CN(C)C[C@@H]1CN(c2ccccn2)C[C@H]1NC(=O)c1ccc2c(c1)OCO2	28µM*	10%	13	-13%
COCc1ccc2c(c1)c(OC(C)(C)C(=O)NCCCn1ccnc1)nn2CCC(C)C	35µM*	28%	5	4%
CCCCn1c(=O)c(C(=O)N2CCN(C(=O)c3ccccc3C)CC2)nc2cccnc21	.	7%	-9	-1%
CCOc1ccccc1C(=O)NCc1nnc2ccc(-c3ccccc3)nn12	25µM*	31%	3	-1%
C/C=C(\C)C(=O)O[C@H]1C=C(CO)C(=O)[C@H](OC(C)=O)[C@H]1C(C)C	.	.	1	?
Cc1cc(-c2cc(-c3cccs3)nc3c(C)noc23)ccn1	28µM*	-32%[87.6 µM]	-15	-13%[87.6 µM]
N#Cc1cccc(CN2CC(COc3ccccc3)C3(C2)CN(c2ccccc2)C3)c1 (stereo not drawn)	40µM*	-21%[87.6 µM]	12	-4%[87.6 µM]
CN(C)C[C@@H]1CN(c2ccncn2)C[C@H]1NC(=O)NC1CCCCC1	i	4%	-2	12%
OC1CC(c2cc(N3CCN(c4nsc5ccccc45)CC3)ncn2)C1 (stereo not drawn)	32µM*	?	116	?
CN(C)CCNC(=O)c1cc2cn(C3CC3)cc2s1	13µM*	-3%	4	2%
CCCc1noc(-c2cccn3c(CNC(=O)c4ccc(C)cc4)nnc23)n1	25µM*	?	-1	-8%
CCN(C(=O)CCn1cnc2c1c(=O)n(C)c(=O)n2C)c1ccccc1C	i	.	.	.
SMILES	KDM5B inhibitor	SNCA expr inh	IP6K1 inhibitor	SNCA viab count
Cc1ccc(C(=O)N2CCCC3(C2)Nc2cccnc2NC3=NCc2ccccc2)cn1 (stereo not drawn)	28µM*	-25%	1	-13%
Cc1ccsc1C(=O)N1CCCN(C)c2ccccc21	i	29%	-6	0%
Cc1cc(C)n(-c2nc3ccccc3nc2Nc2cccc(Cl)c2)n1	i	.	.	.
Cn1nc(C2CCNCC2)c2c(C(=O)NC3CC3)cc(C3CC3)nc21	89µM*	?	4	-7%
CN(C)c1cccc(C(=O)NCC2CCN(c3cc(-c4ccccc4)[nH]n3)CC2)c1	25µM*	85%	17	-1%
Cn1cc(CN2CCCC23CCN(c2ccc(C(F)(F)F)cn2)CC3)cc1C#N	28µM*	2%	13	-6%
Cc1cc(C[C@@H]2COC[C@@H]2NC(=O)c2ccc(S(N)(=O)=O)cc2)on1	i	12%	13	5%
O=C(Nc1ccc(F)cc1F)N1CCN(c2cc(=O)n3nc(-c4ccco4)sc3n2)CC1	i	.	.	.
CN(c1ccccc1)c1ccc2c(n1)CN(CCOc1ccccc1)C(=O)CO2	32µM*	-27%[87.6 µM]	-12	6%[87.6 µM]
CCCC1C(c2ccc(Cl)cc2)NC(c2ccc(Cl)cc2)C(C)C1(O)CCC (stereo not drawn)	i	.	.	.
Cc1cccc(CC(=O)N2CCC(Nc3cccn4ncnc34)CC2)c1	?	17%	11	-3%
Cn1cccc1-c1noc(C2CCN(C(=O)CCc3ccccc3)CC2)n1	.	-4%	18	-3%
COC[C@@H]1CN(c2cnccn2)C[C@H]1C(=O)NCCc1ccncc1	25µM*	-6%	7	11%
O=C1COc2ccc(-c3ccccc3)nc2CN1CCOc1ccccc1	i	11%[87.6 µM]	-5	2%[87.6 µM]
O=C(NC1CC1)c1ccc2cncn2c1	32µM*	8%[87.6 µM]	-1	-1%[87.6 µM]
COC[C@@H]1CN(c2cnccn2)C[C@H]1C(=O)NCc1ccc(C)c(C)c1	18µM*	-12%	13	-19%
CCCc1noc(-c2ccn3c(CNC(=O)c4ccccc4OCC)nnc3c2)n1	10µM*	0%	45	2%
Cn1c(SCC(=O)Nc2cc(S(=O)(=O)N3CCCCCC3)ccc2Cl)nnc1C1CC1	i	.	.	.
CCc1ccc(OCC(=O)Nc2ccc3oc(C)nc3c2)cc1	i	.	.	.
Cn1cc(CN2Cc3c(cc(N4CCOCC4)nc3-c3ccc(CO)cc3)C2=O)cn1	35µM*	-18%[87.6 µM]	12	11%[87.6 µM]
COc1ccc(-c2nc3nccc(-c4ccsc4)n3n2)c(OC)c1	18µM*	2%	-4	6%
CC(C)CC(=O)NCCCCNC(=O)CC(C)C	i	.	.	.
COc1ccc(OC)c(NC(=O)CC2CCCCN(Cc3ccccc3)C2=O)c1 (stereo not drawn)	.	?	-4	-7%
COC(=O)CCOc1ccc(S(=O)(=O)Nc2ccc(OC)c(Cl)c2)cc1	i	.	.	.
CCCC(=O)NCc1cc2c(nc1OC)CN(C1CCCC1)C2=O	i	5%	-1	2%
SMILES	KDM5B inhibitor	SNCA expr inh	IP6K1 inhibitor	SNCA viab count
O=C(NCC1CCCO1)c1cc(-c2ccccc2F)cc2c1OCCN2Cc1cccnc1 (stereo not drawn)	20µM*	-13%	-15	-22%
CC(C)c1ccc(S(=O)(=O)c2cnc(SCC(=O)Nc3ccc4c(c3)OCCO4)[nH]c2=O)cc1	i	13%	-8	-2%
CCn1cnnc1CC1CCN(C(=O)c2cnn3c(C)c(Cc4ccccc4Cl)c(C)nc23)CC1	28µM*	5%	13	0%
Cc1ccc(-c2ccc3nnc(CNC(=O)c4ccc(F)c(F)c4)n3n2)cc1C	32µM*	?	6	-3%
COc1ncccc1-c1cnc2n[nH]c(-c3ccccc3C)c2n1	40µM*	?	5	-1%[87.6 µM]
O=C(Nc1cccc(OC(F)(F)F)c1)C1(CCO)CCN(c2ncccn2)C1 (stereo not drawn)	25µM*	?	5	-20%
N#Cc1cccc(N2CCC(Oc3ccc(Cl)cc3)(C(=O)O)CC2)n1	?	14%	3	4%
